# RPL19A-GFP yeast – alters RPL19A-GFP fluorescence in TOR pathway yeast screen; actives 0.3% (n = 330,000); percent response vs DMSO, % at 10 µM; S. cerevisiae RPL19A-GFP strain, flow cytometry, 3 h; hits give low values;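 active = percent response vs DMSO below 50%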;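 also: median channel GFP fluorescence of the barcoded RPL19A-GFP strain; ratio of sample median GFP to plate DMSO average so 100% = DMSO; lower means less RPL19A-GFP as with rapamycin TOR inhibition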
# LAP4 TOR yeast – alters LAP4-GFP fluorescence in TOR pathway yeast screen | actives 0.34% (n = 320,000) | S. cerevisiae LAP4-GFP multiplex, flow cytometry GFP, 3 h; median GFP as percent of DMSO wells | GFP response vs DMSO, % at 10 µM;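 active = GFP response vs DMSO above a set limit, about the screen mean plus 3 SD, cut at about 150% in these data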
# AGP1 TOR yeast – yeast TOR pathway AGP1-GFP modulation | actives 0.02% (n = 320,000) | GFP response vs DMSO, % at 10 µM | S. cerevisiae AGP1-GFP multiplex flow cytometry, 3 h; GFP as percent of DMSO wells | AID 2066;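 active = GFP response relative to DMSO above a set limit, near screen average plus 3 SD, cut at about 150% in these data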;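 also: median GFP channel fluorescence of the gated AGP1 strain per well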
# MEP2-GFP yeast – modulators of TOR pathway MEP2-GFP in S. cerevisiae. S. cerevisiae MEP2-GFP strain, flow cytometry GFP, 3 h; 100% = DMSO control level. GFP response vs DMSO, % at 10 µM. actives 0.51% (n = 330,000). AID 2016;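 active = GFP response versus DMSO above a set limit, roughly screen mean plus 3 SD, cut at about 180% in these data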;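 also: median GFP fluorescence of the barcode-gated MEP2-GFP cells per well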
# CIT2-GFP yeast – alters CIT2-GFP fluorescence in TOR pathway yeast screen | GFP response vs DMSO, % at 10 µM | actives 0.065% (n = 320,000) | S. cerevisiae CIT2-GFP strain, flow cytometry, 3 h; 100 means same as DMSO wells;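 active = GFP response relative to DMSO above a set limit, near the screen mean plus 3 SD, cut at about 150% in these data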;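 also: ratio of well median GFP fluorescence to mean of DMSO wells on the plate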
# LAP4 cherry2 – second confirmation of modulators of TOR reporter LAP4-GFP in yeast. shares compounds with LAP4 TOR yeast. S. cerevisiae LAP4-GFP strain, flow cytometry GFP, 3 h. GFP response vs DMSO, % at 10 µM. actives 20% (n = 590). AID 2621;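 active = GFP signal as percent of the solvent control above about 150%, meaning raised reporter expression, limit read from the data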;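 also: ratio of well median GFP fluorescence to plate DMSO mean so 100% = DMSO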
# MEP2-GFP pick2 – yeast MEP2-GFP modulation, second cherry pick. GFP response vs DMSO, % at 10 µM. actives 10% (n = 590). AID 2622. S. cerevisiae MEP2-GFP strain, flow cytometry GFP, 3 h. shares compounds with LAP4 TOR yeast;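 active = GFP signal above 150% of the solvent control wells, that is a rise of more than half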;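 also: median channel GFP fluorescence of all gated yeast cells per well; ratio of median GFP to plate DMSO average so 100% = DMSO level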
# RPL19A GFP CP2 – reconfirmed modulator of RPL19A-GFP TOR reporter in yeast. actives 3% (n = 590). shares compounds with LAP4 TOR yeast. GFP response vs DMSO, % at 10 µM. S. cerevisiae RPL19A-GFP strain, flow cytometry GFP, 3 h; hits give low values; 100% means same as DMSO wells;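 active = under 65% GFP response relative to DMSO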;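 also: median GFP channel fluorescence per well over the all cells gate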
# CIT2 GFP CP2 – reconfirmed modulator of CIT2-GFP TOR reporter in yeast; actives 8% (n = 590); GFP response vs DMSO, % at 10 µM; shares compounds with LAP4 TOR yeast; S. cerevisiae CIT2-GFP strain, flow cytometry GFP, 3 h; DMSO control wells read 100%;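 active = GFP response vs DMSO above about 150%, limit read from the data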;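 also: median green fluorescence per well over all gated yeast cells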
# AGP1-GFP pick2 – second confirmation of modulators of TOR reporter AGP1-GFP in yeast; percent response vs DMSO, % at 10 µM; 590 tested, under 10 active; shares compounds with LAP4 TOR yeast; S. cerevisiae AGP1-GFP strain, flow cytometry GFP, 3 h; AID 2643;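 active = over 150 percent of DMSO response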;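 also: median GFP channel fluorescence over all cells without mother daughter split; sample median GFP divided by mean DMSO control so 100% equals DMSO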
# s288c autofluor – counter-screen for compound autofluorescence in yeast s288c cells; S. cerevisiae s288c, 520 nm autofluorescence, flow cytometry, 3 h; hits give high values; zero means same as solvent-only cells; fluorescence change (kMESF span) at 33 µM; shares compounds with LAP4 TOR yeast; 610 tested, under 10 active;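 active = fluorescence span over the dose series, or activity score, above about 33, limit read from the data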
# An asterisk follows results filed as active; . = not tested or not shown. An excerpt weighted towards active compounds, which were near 0.92% of everything screened.
SMILES,RPL19A-GFP yeast,LAP4 TOR yeast,AGP1 TOR yeast,MEP2-GFP yeast,CIT2-GFP yeast,LAP4 cherry2,MEP2-GFP pick2,RPL19A GFP CP2,CIT2 GFP CP2,AGP1-GFP pick2,others
Nc1c2c(nc3ccccc13)CCCC2,98,131,82,100,80,.,.,.,.,.,
CCN(CC)c1ccc2cc(-c3nc4ccccc4[nH]3)c(=O)oc2c1,112,171*,112,200*,139,.,.,.,.,.,s288c autofluor=4.7
Cc1ccc(C2=NN(S(C)(=O)=O)C(c3ccc4c(c3)OCO4)C2)cc1 (stereo unspecified),108,105,99,106,128,.,.,.,.,.,s288c autofluor=4.6
C[C@@]12C(=O)OC(=O)[C@]1(C)C1CCC2O1,91,189*,71,95,67,213*,150,101,92,83,s288c autofluor=1.7
CCC1CCCCN1C(=O)C(=O)c1cn(CC(=O)N(CC)CC)c2ccccc12 (stereo unspecified),105,104,123,106,181*,101,103,98,99,100,
O=S(=O)(c1ccccc1)c1ccc(C(F)(F)F)cn1,92,102,.,93,95,.,.,.,.,.,s288c autofluor=-0.2
COc1ccc(S(=O)(=O)Nc2cc(Cl)ccc2OC)cc1,94,104,97,99,98,.,.,.,.,.,
CCCN1C(=O)CC(C(=O)OC)=C1C,97,98,99,102,97,.,.,.,.,.,
Cc1ccc(NS(=O)(=O)c2cccc(C(=O)O)c2)cc1S(=O)(=O)N1CCOCC1,97,88,94,104,101,.,.,.,.,.,
O=C(CCN1C(=O)c2cccc3cccc(c23)C1=O)Nc1ccon1,98,103,103,103,105,.,.,.,.,.,
COc1ccc(OCCC(=O)OCC(=O)NCCc2ccccc2)cc1,93,98,95,100,100,.,.,.,.,.,
O=C(Oc1oc(-c2ccco2)nc1C=Nc1ccc(Cl)cc1)c1ccco1,91,230*,82,96,102,.,.,.,.,.,s288c autofluor=0.21
O=C(CNC(=O)c1ccccc1)OCC(=O)c1ccc(Cl)s1,96,190*,83,109,91,101,103,99,100,99,
